# Measurements published in paper PMC7862700, “An all-to-all approach to the identification of sequence-specific readers for epigenetic DNA modifications on cytosine”.
# Columns and labels:
# Test in all cases: DAPPL (digital affinity profiling via proximity ligation, sequencing); 10 mM Tris-HCl pH 7.5, 50 mM NaCl, 1 mM DTT, 4% glycerol, room temperature, 30 min; GST-TFs on glutathione beads, 16-mer random dsDNA library, 0.1% formaldehyde crosslink after washing; high values mean tight binding
# [1] = molecular target: T1, FLI1 (Homo sapiens, UniProt Q01543 1-452); conditions: protein: recombinant; tags: N-terminal GST; dsDNA, one strand shown
# T1 sequence: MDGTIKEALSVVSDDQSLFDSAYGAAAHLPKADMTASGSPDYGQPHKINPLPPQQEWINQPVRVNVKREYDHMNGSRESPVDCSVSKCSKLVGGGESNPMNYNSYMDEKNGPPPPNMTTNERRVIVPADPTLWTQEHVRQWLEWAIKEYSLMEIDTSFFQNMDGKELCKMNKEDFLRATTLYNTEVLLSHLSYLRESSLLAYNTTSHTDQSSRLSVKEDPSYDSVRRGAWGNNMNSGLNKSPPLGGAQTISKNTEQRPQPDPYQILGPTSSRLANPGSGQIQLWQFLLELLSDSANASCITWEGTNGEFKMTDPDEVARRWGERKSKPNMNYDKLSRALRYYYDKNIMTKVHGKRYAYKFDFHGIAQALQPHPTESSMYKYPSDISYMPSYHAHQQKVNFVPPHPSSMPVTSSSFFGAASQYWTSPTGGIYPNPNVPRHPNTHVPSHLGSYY
# How it was run: (§1)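 Binding signal is defined as a hexamer's read frequency for one factor over its frequency for the tag-only sample. To obtain reads, GST-fused human transcription factors were expressed in yeast, captured on glutathione beads, barcoded with DNA and pooled with that sample. Pools met 200 nmole of a 16-mer random double-stranded DNA library in Tris/NaCl/DTT/glycerol buffer for 30 min at room temperature before washing, 0.1% formaldehyde crosslinking, proximity ligation (BsaI/T4 ligase, 1 h, 37 °C), PCR and Illumina NextSeq500 sequencing.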
# [2] = molecular target: T2, ELK1 (Homo sapiens, UniProt P19419 1-428); conditions: protein: recombinant; tags: N-terminal GST; dsDNA, one strand shown
# T2 sequence: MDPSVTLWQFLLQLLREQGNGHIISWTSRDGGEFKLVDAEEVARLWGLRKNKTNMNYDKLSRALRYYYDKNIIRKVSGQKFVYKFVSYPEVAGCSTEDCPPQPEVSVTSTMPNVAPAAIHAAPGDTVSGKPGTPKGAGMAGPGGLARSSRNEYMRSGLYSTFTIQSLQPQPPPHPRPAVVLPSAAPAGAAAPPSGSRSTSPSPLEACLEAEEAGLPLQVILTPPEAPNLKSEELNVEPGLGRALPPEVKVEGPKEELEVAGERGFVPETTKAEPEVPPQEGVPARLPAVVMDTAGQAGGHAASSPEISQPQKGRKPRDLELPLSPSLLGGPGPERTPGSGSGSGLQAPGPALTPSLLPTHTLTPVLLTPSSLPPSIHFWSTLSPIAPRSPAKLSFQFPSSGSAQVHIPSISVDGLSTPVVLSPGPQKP
# How it was run: as §1
# [3] = molecular target: T3, GABPA (Homo sapiens, UniProt Q06546 1-454); conditions: protein: recombinant; tags: N-terminal GST; dsDNA, one strand shown
# T3 sequence: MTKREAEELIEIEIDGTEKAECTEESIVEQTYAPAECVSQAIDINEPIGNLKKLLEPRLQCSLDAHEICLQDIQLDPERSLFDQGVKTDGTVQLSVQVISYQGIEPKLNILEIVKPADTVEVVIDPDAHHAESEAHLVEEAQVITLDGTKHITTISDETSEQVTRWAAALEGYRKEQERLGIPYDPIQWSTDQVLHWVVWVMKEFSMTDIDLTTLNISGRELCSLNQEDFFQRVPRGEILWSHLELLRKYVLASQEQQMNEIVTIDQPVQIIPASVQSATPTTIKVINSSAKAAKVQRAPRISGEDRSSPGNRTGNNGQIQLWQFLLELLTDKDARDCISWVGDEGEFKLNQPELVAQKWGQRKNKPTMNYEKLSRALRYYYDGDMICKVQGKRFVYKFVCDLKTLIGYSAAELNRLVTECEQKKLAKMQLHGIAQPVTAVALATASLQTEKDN
# How it was run: as §1
# [4] = molecular target: T4, ERG (Homo sapiens, UniProt P11308 1-479); conditions: protein: recombinant; tags: N-terminal GST; dsDNA, one strand shown
# T4 sequence: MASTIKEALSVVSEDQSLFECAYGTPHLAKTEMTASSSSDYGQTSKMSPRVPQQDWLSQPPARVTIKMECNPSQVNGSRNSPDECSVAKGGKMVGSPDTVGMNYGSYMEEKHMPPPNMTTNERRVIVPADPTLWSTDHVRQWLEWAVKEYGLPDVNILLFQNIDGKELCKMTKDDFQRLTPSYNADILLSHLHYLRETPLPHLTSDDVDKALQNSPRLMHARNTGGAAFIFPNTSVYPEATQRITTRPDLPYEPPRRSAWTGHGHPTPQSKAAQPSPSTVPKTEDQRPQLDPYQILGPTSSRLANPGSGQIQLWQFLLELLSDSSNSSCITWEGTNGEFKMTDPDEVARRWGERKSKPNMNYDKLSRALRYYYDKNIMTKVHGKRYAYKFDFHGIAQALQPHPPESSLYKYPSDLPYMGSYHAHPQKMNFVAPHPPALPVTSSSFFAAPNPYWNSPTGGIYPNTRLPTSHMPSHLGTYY
# How it was run: as §1
# [5] = molecular target: ELF1 (Homo sapiens, UniProt P32519 1-619); conditions: protein: recombinant; tags: N-terminal GST; dsDNA, one strand shown
# Chain of ELF1 (P32519 whole entry): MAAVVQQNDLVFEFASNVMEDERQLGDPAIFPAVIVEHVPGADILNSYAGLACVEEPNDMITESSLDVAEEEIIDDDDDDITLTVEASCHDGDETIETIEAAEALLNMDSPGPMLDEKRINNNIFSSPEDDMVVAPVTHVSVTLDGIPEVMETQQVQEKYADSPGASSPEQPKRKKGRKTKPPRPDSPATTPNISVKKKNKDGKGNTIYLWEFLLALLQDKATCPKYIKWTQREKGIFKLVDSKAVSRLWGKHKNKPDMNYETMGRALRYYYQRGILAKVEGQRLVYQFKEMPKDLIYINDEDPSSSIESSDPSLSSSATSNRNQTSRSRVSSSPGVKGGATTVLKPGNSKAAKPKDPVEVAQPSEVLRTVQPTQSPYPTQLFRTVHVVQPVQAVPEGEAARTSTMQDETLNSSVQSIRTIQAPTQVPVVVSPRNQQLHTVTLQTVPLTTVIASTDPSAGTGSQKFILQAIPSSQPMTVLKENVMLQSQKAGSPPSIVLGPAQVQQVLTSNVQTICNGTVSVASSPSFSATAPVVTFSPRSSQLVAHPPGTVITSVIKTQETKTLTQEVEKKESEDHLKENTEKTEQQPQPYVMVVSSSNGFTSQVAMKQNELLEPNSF
# How it was run: as §1
# [6] = molecular target: T5, EHF (Homo sapiens, UniProt Q9NZC4 1-300); conditions: protein: recombinant; tags: N-terminal GST; dsDNA, one strand shown
# T5 sequence: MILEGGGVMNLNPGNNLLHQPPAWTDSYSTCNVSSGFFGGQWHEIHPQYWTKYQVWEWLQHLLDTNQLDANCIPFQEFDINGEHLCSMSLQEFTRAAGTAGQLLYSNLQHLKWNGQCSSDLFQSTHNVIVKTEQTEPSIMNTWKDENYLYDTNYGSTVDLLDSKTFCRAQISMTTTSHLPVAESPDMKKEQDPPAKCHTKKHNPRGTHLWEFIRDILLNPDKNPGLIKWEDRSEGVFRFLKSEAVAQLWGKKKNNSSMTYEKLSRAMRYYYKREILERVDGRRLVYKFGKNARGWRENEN
# How it was run: as §1
# [7] = molecular target: SPI1 (Homo sapiens, UniProt P17947 1-270); conditions: protein: recombinant; tags: N-terminal GST; dsDNA, one strand shown
# How it was run: as §1
# [8] = molecular target: SPIB (Homo sapiens, UniProt Q01892 1-262); conditions: protein: recombinant; tags: N-terminal GST; dsDNA, one strand shown
# Chain of SPIB (Q01892 whole entry): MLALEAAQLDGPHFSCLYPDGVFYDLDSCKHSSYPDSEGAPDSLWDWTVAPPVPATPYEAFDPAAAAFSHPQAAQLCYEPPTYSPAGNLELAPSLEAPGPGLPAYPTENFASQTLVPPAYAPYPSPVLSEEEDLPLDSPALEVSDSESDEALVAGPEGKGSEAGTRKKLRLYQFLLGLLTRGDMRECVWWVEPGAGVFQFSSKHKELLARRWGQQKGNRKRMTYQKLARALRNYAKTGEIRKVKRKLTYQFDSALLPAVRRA
# How it was run: as §1
# [9] = molecular target: T6, ELK3 (Homo sapiens, UniProt P41970 1-407); conditions: protein: recombinant; tags: N-terminal GST; dsDNA, one strand shown
# T6 sequence: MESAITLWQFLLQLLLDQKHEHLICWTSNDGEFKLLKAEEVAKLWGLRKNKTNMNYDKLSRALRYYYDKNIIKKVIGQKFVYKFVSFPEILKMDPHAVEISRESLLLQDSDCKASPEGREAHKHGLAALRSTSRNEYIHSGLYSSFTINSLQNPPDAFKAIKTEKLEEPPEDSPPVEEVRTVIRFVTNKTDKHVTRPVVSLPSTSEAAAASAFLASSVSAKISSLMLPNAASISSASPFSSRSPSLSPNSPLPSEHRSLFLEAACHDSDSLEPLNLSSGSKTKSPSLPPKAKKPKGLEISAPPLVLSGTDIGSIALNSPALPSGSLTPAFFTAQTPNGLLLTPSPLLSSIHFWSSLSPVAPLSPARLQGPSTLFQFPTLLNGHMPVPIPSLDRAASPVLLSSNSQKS
# How it was run: as §1
# [10] = molecular target: T7, FEV (Homo sapiens, UniProt Q99581 1-238); conditions: protein: recombinant; tags: N-terminal GST; dsDNA, one strand shown
# T7 sequence: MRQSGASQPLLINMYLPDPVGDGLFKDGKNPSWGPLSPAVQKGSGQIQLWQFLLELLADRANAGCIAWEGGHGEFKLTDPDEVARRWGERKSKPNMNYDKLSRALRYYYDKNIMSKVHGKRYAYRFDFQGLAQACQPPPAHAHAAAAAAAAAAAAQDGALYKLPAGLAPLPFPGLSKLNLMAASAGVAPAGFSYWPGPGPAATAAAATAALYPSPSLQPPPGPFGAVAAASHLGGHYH
# How it was run: as §1
# [11] = molecular target: ETV5 (Homo sapiens, UniProt P41161 1-510); conditions: protein: recombinant; tags: N-terminal GST; dsDNA, one strand shown
# Chain of ETV5 (P41161 whole entry): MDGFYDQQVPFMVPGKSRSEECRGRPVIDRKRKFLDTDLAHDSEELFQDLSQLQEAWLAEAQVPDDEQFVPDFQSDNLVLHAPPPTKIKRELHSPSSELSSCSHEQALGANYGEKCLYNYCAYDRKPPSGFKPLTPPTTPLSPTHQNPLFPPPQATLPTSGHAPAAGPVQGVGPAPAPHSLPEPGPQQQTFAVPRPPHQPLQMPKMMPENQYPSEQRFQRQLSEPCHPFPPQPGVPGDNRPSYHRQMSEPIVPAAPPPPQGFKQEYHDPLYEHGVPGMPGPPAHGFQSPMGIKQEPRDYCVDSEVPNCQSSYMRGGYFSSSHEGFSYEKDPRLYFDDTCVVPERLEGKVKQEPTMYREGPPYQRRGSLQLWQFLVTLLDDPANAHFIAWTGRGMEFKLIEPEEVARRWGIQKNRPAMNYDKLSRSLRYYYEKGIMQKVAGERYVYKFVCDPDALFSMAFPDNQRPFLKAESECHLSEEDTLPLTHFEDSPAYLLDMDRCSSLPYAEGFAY
# How it was run: as §1
# [12] = molecular target: HSF1 (Homo sapiens, UniProt Q00613 1-529); conditions: protein: recombinant; tags: N-terminal GST; chain copies: 3; dsDNA, one strand shown
# Chain of HSF1 (Q00613 whole entry): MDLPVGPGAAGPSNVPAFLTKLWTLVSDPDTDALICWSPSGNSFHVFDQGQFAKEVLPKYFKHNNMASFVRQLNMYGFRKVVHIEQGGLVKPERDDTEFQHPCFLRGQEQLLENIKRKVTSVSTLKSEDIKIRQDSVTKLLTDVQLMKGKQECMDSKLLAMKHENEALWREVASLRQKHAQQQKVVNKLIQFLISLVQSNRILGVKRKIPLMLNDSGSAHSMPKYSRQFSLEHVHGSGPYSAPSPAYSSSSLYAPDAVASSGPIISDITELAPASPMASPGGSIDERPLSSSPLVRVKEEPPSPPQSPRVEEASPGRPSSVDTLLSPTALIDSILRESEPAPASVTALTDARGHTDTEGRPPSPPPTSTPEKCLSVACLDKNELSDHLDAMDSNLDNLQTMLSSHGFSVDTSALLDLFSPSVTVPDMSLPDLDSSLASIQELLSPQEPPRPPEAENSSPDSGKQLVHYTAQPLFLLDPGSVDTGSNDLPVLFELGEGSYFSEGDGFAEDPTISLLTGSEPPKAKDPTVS
# How it was run: as §1
# [13] = molecular target: T8, SPIC (Homo sapiens, UniProt Q8N5J4 1-248); conditions: protein: recombinant; tags: N-terminal GST; dsDNA, one strand shown
# T8 sequence: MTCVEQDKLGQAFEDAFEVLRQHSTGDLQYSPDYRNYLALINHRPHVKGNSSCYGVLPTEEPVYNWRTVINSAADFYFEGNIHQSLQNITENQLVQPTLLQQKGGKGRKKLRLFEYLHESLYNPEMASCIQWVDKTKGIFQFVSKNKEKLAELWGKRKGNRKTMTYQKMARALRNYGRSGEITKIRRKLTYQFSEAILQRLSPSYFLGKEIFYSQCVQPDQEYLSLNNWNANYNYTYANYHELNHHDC
# How it was run: as §1
# [14] = molecular target: ELF4 (Homo sapiens, UniProt Q99607 1-663); conditions: protein: recombinant; tags: N-terminal GST; dsDNA, one strand shown
# Chain of ELF4 (Q99607 whole entry): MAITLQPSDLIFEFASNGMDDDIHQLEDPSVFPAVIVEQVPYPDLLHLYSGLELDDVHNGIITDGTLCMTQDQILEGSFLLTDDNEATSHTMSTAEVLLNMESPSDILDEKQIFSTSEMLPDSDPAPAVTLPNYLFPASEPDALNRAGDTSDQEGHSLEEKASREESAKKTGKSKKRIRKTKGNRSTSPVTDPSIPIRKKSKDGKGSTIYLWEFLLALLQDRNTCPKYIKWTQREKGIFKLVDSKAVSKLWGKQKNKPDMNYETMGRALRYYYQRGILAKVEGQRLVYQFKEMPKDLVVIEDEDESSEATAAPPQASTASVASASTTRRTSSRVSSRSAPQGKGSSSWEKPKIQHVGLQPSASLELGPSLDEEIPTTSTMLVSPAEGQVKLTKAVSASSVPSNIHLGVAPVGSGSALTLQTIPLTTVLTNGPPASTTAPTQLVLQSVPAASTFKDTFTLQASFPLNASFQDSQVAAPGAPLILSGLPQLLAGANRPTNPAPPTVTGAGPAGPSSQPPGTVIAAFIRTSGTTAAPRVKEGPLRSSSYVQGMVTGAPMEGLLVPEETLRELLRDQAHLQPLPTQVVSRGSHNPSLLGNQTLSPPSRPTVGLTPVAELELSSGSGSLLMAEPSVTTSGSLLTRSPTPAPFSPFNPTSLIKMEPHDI
# How it was run: as §1
# [15] = molecular target: T9, ELK4 (Homo sapiens, UniProt P28324-2 1-405); conditions: protein: recombinant; tags: N-terminal GST; dsDNA, one strand shown
# T9 sequence: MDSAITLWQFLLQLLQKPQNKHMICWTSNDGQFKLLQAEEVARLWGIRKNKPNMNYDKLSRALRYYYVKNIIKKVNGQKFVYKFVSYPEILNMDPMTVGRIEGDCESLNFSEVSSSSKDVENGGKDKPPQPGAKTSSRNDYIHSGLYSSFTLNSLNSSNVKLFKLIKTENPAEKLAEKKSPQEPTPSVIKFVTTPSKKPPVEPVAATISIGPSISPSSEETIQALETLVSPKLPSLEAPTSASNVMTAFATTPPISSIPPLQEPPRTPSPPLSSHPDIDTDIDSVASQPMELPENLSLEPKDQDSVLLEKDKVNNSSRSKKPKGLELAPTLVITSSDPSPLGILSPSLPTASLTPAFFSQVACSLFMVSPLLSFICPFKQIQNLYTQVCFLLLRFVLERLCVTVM
# How it was run: as §1
# [16] = molecular target: T10, ETV2 (Homo sapiens, UniProt O00321 1-342); conditions: protein: recombinant; tags: N-terminal GST; dsDNA, one strand shown
# T10 sequence: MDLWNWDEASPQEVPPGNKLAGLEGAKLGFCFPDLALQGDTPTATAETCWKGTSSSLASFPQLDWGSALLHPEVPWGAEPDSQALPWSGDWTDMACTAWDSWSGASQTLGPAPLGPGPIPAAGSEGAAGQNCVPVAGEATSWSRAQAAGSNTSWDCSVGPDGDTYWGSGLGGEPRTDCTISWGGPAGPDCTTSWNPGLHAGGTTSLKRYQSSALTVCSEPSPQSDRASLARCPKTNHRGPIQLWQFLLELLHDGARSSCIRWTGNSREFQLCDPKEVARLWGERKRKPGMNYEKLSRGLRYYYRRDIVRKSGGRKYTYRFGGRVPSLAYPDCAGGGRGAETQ
# How it was run: as §1
# [17] = molecular target: T11, ELF3 (Homo sapiens, UniProt P78545 1-371); conditions: protein: recombinant; tags: N-terminal GST; dsDNA, one strand shown
# T11 sequence: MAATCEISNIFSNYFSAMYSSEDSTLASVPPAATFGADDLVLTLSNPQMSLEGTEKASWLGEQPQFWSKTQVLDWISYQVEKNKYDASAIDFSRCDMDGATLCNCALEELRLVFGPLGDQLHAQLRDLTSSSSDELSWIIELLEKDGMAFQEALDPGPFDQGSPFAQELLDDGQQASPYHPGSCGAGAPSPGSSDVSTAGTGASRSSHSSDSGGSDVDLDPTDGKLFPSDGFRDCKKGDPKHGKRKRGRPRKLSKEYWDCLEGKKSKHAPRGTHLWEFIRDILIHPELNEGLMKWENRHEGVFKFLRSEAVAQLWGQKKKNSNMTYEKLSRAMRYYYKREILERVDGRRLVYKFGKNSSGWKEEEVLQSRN
# How it was run: as §1
# [18] = molecular target: CRX (Homo sapiens, UniProt O43186 1-299); conditions: protein: recombinant; tags: N-terminal GST; dsDNA, one strand shown
# Chain of CRX (O43186 whole entry): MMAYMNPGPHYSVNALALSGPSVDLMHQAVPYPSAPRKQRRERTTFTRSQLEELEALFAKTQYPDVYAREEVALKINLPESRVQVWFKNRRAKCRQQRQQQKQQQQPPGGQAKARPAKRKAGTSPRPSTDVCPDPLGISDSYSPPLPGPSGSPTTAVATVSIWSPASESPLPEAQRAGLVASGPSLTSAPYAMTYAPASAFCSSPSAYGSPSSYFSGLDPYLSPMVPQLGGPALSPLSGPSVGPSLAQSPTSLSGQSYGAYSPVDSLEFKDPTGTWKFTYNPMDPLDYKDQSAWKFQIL
# How it was run: as §1
# [19] = molecular target: ETV1 (Homo sapiens, UniProt P50549 1-477); conditions: protein: recombinant; tags: N-terminal GST; dsDNA, one strand shown
# Chain of ETV1 (P50549 whole entry): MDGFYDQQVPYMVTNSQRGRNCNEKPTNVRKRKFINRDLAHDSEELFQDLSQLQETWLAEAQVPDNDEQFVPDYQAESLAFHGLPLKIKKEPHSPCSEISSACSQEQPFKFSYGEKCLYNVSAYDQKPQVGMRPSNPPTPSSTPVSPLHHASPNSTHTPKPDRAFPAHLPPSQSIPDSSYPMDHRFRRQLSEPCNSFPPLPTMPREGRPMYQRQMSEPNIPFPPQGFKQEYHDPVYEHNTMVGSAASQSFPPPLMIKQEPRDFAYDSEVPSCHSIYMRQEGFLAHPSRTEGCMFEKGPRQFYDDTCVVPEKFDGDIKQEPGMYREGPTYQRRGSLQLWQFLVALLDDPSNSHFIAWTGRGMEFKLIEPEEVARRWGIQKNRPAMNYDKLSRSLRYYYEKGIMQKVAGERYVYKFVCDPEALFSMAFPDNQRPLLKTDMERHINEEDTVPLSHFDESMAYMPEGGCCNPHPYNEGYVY
# How it was run: as §1
sequence,measurement,setting,value
ACTCAA,binding signal,[1],"1.19 fold enrichment (6-mer frequency, TF over GST control)"
same,binding signal,[2],"1.23 fold enrichment (6-mer frequency, TF over GST control)"
same,binding signal,[3],"1.22 fold enrichment (6-mer frequency, TF over GST control)"
same,binding signal,[4],"1.21 fold enrichment (6-mer frequency, TF over GST control)"
same,binding signal,[5],"1.22 fold enrichment (6-mer frequency, TF over GST control)"
same,binding signal,[6],"1.18 fold enrichment (6-mer frequency, TF over GST control)"
same,binding signal,[7],"1.24 fold enrichment (6-mer frequency, TF over GST control)"
same,binding signal,[8],"1.23 fold enrichment (6-mer frequency, TF over GST control)"
same,binding signal,[9],"1.31 fold enrichment (6-mer frequency, TF over GST control)"
same,binding signal,[10],"1.23 fold enrichment (6-mer frequency, TF over GST control)"
same,binding signal,[11],"1.16 fold enrichment (6-mer frequency, TF over GST control)"
same,binding signal,[12],"1.07 fold enrichment (6-mer frequency, TF over GST control)"
same,binding signal,[13],"1.17 fold enrichment (6-mer frequency, TF over GST control)"
same,binding signal,[14],"1.16 fold enrichment (6-mer frequency, TF over GST control)"
same,binding signal,[15],"1.18 fold enrichment (6-mer frequency, TF over GST control)"
same,binding signal,[16],"1.15 fold enrichment (6-mer frequency, TF over GST control)"
same,binding signal,[17],"1.12 fold enrichment (6-mer frequency, TF over GST control)"
same,binding signal,[18],"1.12 fold enrichment (6-mer frequency, TF over GST control)"
same,binding signal,[19],"1.15 fold enrichment (6-mer frequency, TF over GST control)"
